The source of these data is PubChem BioAssay (EPA / NIEHS).

Each structure is given as a SMILES string. Results filed as inconclusive are left out. The source holds several records for some structures; these can differ, active in one and inactive in another. Activity calls are given as the source filed them. Rule for the calls: active = hit-call score of the fitted dose curve at least 0.9, where 1 is the maximum; inconclusive = response in the unintended direction; inactive = score below 0.9.

Sequence of Cellular tumor antigen p53 (Homo sapiens) (P04637 whole entry, looked up, the tested form may be a part): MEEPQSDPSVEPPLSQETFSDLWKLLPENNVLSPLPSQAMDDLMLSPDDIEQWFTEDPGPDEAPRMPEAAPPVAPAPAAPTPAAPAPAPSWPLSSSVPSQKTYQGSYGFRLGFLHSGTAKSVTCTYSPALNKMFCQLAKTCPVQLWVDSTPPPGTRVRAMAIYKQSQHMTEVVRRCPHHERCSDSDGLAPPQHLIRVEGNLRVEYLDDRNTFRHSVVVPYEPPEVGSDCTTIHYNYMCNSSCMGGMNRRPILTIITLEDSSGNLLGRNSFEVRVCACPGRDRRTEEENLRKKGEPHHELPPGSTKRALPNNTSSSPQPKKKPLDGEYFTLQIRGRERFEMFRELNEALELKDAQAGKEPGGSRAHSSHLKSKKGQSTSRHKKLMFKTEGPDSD

This assay has as its target Cellular tumor antigen p53 (Homo sapiens) (UniProt P04637). Kind of assay: TOX21_p53_BLA_p5_ratio: Tox21 HCT-116 p53 Agonism Beta-lactamase Assay, Ratio, Phase 5 (AID 2283599). The source says: TOX21_p53_BLA_p5 is a cell-based, single-readout assay that uses HCT116, a human intestinal cell line, […] in a 1536-well plate.TOX21_p53_BLA_p5_ratio is an assay readout measuring reporter gene via receptor activity and designed using inducible reporter (beta lactamase induction) detected with GAL4 b-lactamase reporter gene. The signal is derived from the ratio of cleaved (ch2) to uncleaved (ch1) reporter gene substrate used as the measure of target activity.Data from the assay component TOX21_p53_BLA_p5_ratio was analyzed into 1 assay endpoint. This assay endpoint, TOX21_p53_BLA_p5_ratio, was analyzed in the positive analysis fitting direction relative to DMSO as the negative control and baseline of activity. Using a type of inducible reporter, gain-of-signal activity can be used to understand changes in the reporter gene as they relate to the gene TP53. Furthermore, this assay endpoint can be referred to as a primary readout, because this assay has produced multiple assay endpoints and this ratio serves a reporter gene function to understand target activity. To generalize the intended target to other relatable targets, this assay endpoint is annotated to the DNA binding intended target family, where the subfamily is tumor suppressor.
Thawing Method: Place 14 mL of pre-warmed thaw medium into a 15 mL of conical tub. Remove the vial of cells to be thawed from liquid nitrogen and thaw rapidly by placing at 37C in a water bath with gentle agitation for 1-2 minutes. Decontaminate the vial by wiping with 70% ethanol before opening in a biological safety cabinet. Transfer the vial contents drop-wise into 14 mL of thaw medium in a sterile 15-mL conical tub. Centrifuge cells at 900 rpm for 4 minutes and resuspend in thaw medium. Transfer contents to the T75 tissue culture flask containing Thaw Medium and place flask in a humidified 37C/5% CO2 incubator. Switch to growth medium at first passage.Propagation Method: Aspirate medium, rinse once in DPBS, add 0.25% Trypsin/EDTA and swirl to coat the cell evenly. Add an equal volume of Growth Medium to inactivate Trypsin after 2-3 minutes incubation at 37C. Centrifuge cells at 900 rpm for 4 minutes and resuspend in growth medium. Cell should be passage or fed at least twice a week.Assay Protocol: Harvest cells from culture in growth medium and resuspend in assay medium. 2.2 Dispense 4000 cells/5 uL/well into 1536-well black/clear bottom plates using a Multidrop dispenser. After the cells were incubated at 37C for 5 hours, 23 nL of compounds dissolved in DMSO were transferred to the assay plate by a PinTool resulting in a 217-fold dilution. Incubate the plates for 16 hours at 37C, 5% CO2. Add 1 uL of 6X LiveBLAzer FRET B/G (CCF4-AM) Substrate Mixture to each well using a BioRAPTR dispenser and incubate the plates at room temperature for 2 hours. Measure fluorescence intensity at 460 and 530 nm emission and 405 nm excitation by an Envision detector. Data is expressed as the ratio of 460nm/530nm emissions. Add 4 uL of Cell-titer Glo to each well using BioRAPTR and incubate the plates at room temperature for 2 hours. Measure fluorescence intensity by a VewLux plate reader.
Consider `O=c1cc[nH]c(=S)[nH]1`, for which the result was inactive.

Consider `Cc1cnc(NC(=O)C2=C(O)c3ccccc3S(=O)(=O)N2C)s1`, for which the result was inactive.

For the compound `O=C1CCCCCCCCCCC(=O)OCCO1`, the outcome was inactive.

Take `COc1c2ccoc2cc2oc(=O)ccc12`: the outcome was inactive.

Turning to `O=S(=O)(O)c1ccc2cc(O)c(S(=O)(=O)O)cc2c1`, the result was inactive.

Turning to `Nc1nc2ccccc2[nH]1`, the outcome was inactive.

Take `COC(=O)c1sccc1S(N)(=O)=O`: the result was inactive.

On to `O=S(=O)(O)CC(O)CCl` (stereo not given), for which the outcome was inactive.

`C=CCCCCCCCCC(=O)OCCCC`: the outcome was inactive.

Take `NC(=O)c1ccccc1O`: the outcome was inactive.

`CC(=O)Nc1ccc2c(c1)Cc1cc(NC(C)=O)ccc1-2`: the outcome was inactive.

By AC50 is commonly meant the concentration giving half of the maximal activity seen. `O=C(O)c1ccccc1Nc1cccc(C(F)(F)F)c1`: the outcome was inactive and the half-maximal activity concentration (AC50) was 46.1 µM (active).

As to `CCOc1ccc(N)c([N+](=O)[O-])c1`, the outcome was inactive.

Consider `COc1ccc(C(Cl)=C(c2ccc(OC)cc2)c2ccc(OC)cc2)cc1`, for which the result was inactive.

Consider `O=S(=O)(O)c1ccccc1C=Cc1ccc(-c2ccc(C=Cc3ccccc3S(=O)(=O)O)cc2)cc1`, for which the AC50 is 11.4 µM (active).

Regarding `Cc1ccc(C(C)c2ccc(C)c(C)c2)cc1C`, the outcome was inactive.

Consider `Nc1ccc(N)c(Cl)c1`, for which the outcome was inactive and the AC50 is 75.2 µM (active).

On to `CC(C)CC(O)Cc1ccccc1` (stereo not given), for which the outcome was inactive.

For the compound `O=CN1CCCCC1`, the result was inactive.

For `COC(=O)C1=C(C)NC(C)=C(C(=O)OCC(C)C)C1c1ccccc1[N+](=O)[O-]` (stereo not given), the outcome was inactive and the AC50 was 20.6 µM (active).

For `NC(=O)N=NC(N)=O`, the outcome was inactive.

As to `CC(C)(C)C(=O)C=Cc1ccc(Cl)cc1`, the result was inactive.

Turning to `OCCNCc1ccccc1`, the result was inactive.

With `CC(C)c1ccc2c(c1)CC[C@H]1[C@](C)(CN)CCC[C@]21C`, the AC50 was 78.5 µM (active).

With `CCCCOCCOC(=O)COc1nc(Cl)c(Cl)cc1Cl`, the outcome was inactive.

For the compound `NCCCN1CCN(CCCN)CC1`, the result was inactive.

`C=C1C2CCC(C2)C1(C)C` (stereo not given): the result was inactive.

As to `CC1OC1C1CCC2(C)OC2C1` (stereo not given), the outcome was inactive.

On to `CC(=O)C=CC1C(C)=CCC(C)C1(C)C` (stereo not given), for which the result was inactive.

`CC(C)CCCCCOC(=O)CCS`: the result was inactive.

`O=c1[nH]c(=O)c2[nH]c(=O)[nH]c2[nH]1`: the result was inactive.

`CC=C1CC2C=CC1C2` (stereo not given): the result was inactive.

With `O=C1CCCC(=O)O1`, the result was inactive.

On to `N#[N+]c1ccc2c(S(=O)(=O)[O-])cccc2c1O`, for which the outcome was inactive.

As to `CCN(CCO)c1cccc(C)c1`, the outcome was inactive.

For `CN(C)c1ccc(N=Nc2ccccc2C(=O)O)cc1`, the outcome was inactive.

For `CCC(C)C=O` (stereo not given), the result was inactive.
